HP1b chromo inh: blocks HP1-beta chromodomain binding to methylated histone tails. actives 0.56% (n = 390,000). Potency, µM (highest dose often 114 µM), hits mostly inhibitors. AID 540317. AlphaScreen HP1-beta / biotin-H3K9me3 peptide binding; also: nearly all actives have a fitted effect of over 70% in size
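Compound inhibition of the preformed complex between 50 nM HP1-beta and 50 nM biotinylated H3K9me3 peptide was read by AlphaScreen. Buffer was PBS pH 7.4 with 0.01% Tween-20. Incubations ran 30 min at room temperature, with 10 ug/mL donor/acceptor beads.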
BAZ2B block: BAZ2B (human) inhibition. Potency, µM (top dose mostly 114 µM), most hits filed as inhibitors. actives 4.4% (n = 360,000). AlphaScreen BAZ2B-H3K14Ac peptide displacement. AID 504333; also: nearly all actives have a fitted effect of over 60% in size
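Multi-concentration screen (max 110 uM) measuring displacement of acetylated histone H3 peptide from BAZ2B by AlphaScreen, using 50 nM protein, 50 nM peptide and 10 ug/mL streptavidin donor plus Ni-chelate acceptor beads.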
G9a inh-1: blocks human histone lysine methyltransferase G9a; Q96KQ7; G9a H3K9 monomethylation, AlphaScreen, 2 h; Potency, µM (doses to about 102 µM), usual class: inhibitors; AID 504332; actives 8.8% (n = 350,000); also: nearly all actives have a fitted effect of over 75% in size
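Step 1: enzyme (final 20 nM) with compound, 15 min RT. Step 2: substrate peptide 500 nM and SAM 20 uM, 2 h RT. Step 3: anti-H3K9me1 antibody and AlphaScreen beads, 10 min, then plate read.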
JMJD2A Tudor inh: JMJD2A Tudor domain (human) inhibition | O75164 | AlphaScreen JMJD2A-Tudor / H3K4me3 peptide binding | Potency, µM (doses to about 114 µM), most hits filed as inhibitors | actives 4.4% (n = 390,000) | AID 504339; also: nearly all actives have a fitted effect of over 50% in size
L3MBTL1 inh: L3MBTL1 (human) inhibition; Q9Y468; AlphaScreen L3MBTL1–H3K9me1 peptide binding; Potency, µM (top dose mostly 57.1 µM), most hits filed as inhibitors; actives 0.66% (n = 230,000); also: nearly all actives have a fitted effect of over 60% in size
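L3MBTL1 50 nM + b-AHA-H3(1-15)K9me1 75 nM, 30 min RT; compound added, 30 min RT; streptavidin donor/Ni-chelate acceptor beads 10 ug/mL each final, 30 min RT dark; AlphaScreen read.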
JMJD2E confirm: JMJD2E (human) demethylase inhibition, confirmation. shares compounds with JMJD2A Tudor inh. actives 93% (n = 140). Potency, µM (doses to about 56.8 µM), actives largely listed as inhibitors. Recombinant JMJD2E, FDH-coupled NADH fluorescence (FDH is formaldehyde dehydrogenase)
FDH inh: counter-screen for JMJD2E inhibitors: Pseudomonas putida formaldehyde dehydrogenase. shares compounds with JMJD2A Tudor inh. FDH enzyme assay, NADH fluorescence kinetic. Potency, µM (top dose mostly 56.7 µM), hits mostly inhibitors. actives 10% (n = 140). AID 2680
G9a inh-2: confirmation of human histone methyltransferase G9a inhibitors; G9a H3K9 monomethylation, AlphaScreen, 2 h; Potency, µM, hits mostly inhibitors; shares compounds with JMJD2A Tudor inh; actives 89% (n = 370); also: nearly all actives have a fitted effect of over 65% in size
Of the large screens only hits and unclear results are named; the others gave an inactive call (follow-up assays come after a bar, where shown). Compounds with a hit are over-represented: about 11% of the library has one in this group of screens. Calls follow the shape of the dose curve; as a rule, active = well fitted curve in the direction sought with a large enough effect; inconclusive = small, poorly fitted or top-dose-only effect, or another doubt; inactive = no such curve, though single readings can be large; an effect the other way counts as inactive or inconclusive.

COC(=O)c1cc(NCc2ccc3c(c2)OCO3)ccc1N1CCOCC1	BAZ2B block inconclusive, G9a inh-1 inconclusive, JMJD2A Tudor inh inconclusive (no result: L3MBTL1 inh) | G9a inh-2 13
COc1ccc2oc(=O)c(C(=O)N3CCN(C(=O)c4ccccc4)CC3)cc2c1	none (no result: L3MBTL1 inh)
CCN(Cc1ccccc1)Cc1c(O)ccc2c(=O)c(-c3ccccc3)c(C(F)(F)F)oc12	G9a inh-1 inconclusive (no result: L3MBTL1 inh) | G9a inh-2 45
CCN(CC)c1ccc(NC(=O)COC(=O)C23CCC(=O)N2c2ccccc2S3)cc1 (stereo not drawn)	HP1b chromo inh inconclusive, BAZ2B block inconclusive, G9a inh-1 inconclusive, JMJD2A Tudor inh inconclusive (no result: L3MBTL1 inh) | G9a inh-2 5
COc1ccc(CN2CCc3c([nH]c4ccccc34)C2)cc1Br	BAZ2B block 14µM, G9a inh-1 inconclusive, JMJD2A Tudor inh 20µM | G9a inh-2 5
O=C(Cc1ccccc1)NCCc1csc2nc(-c3ccc(Cl)cc3)nn12	none (no result: L3MBTL1 inh)
Nn1c(SCC(=O)Nc2cccnc2Cl)nnc1-c1ccccc1	HP1b chromo inh inconclusive, G9a inh-1 inconclusive, JMJD2A Tudor inh 20µM | G9a inh-2 0.8
Cc1ccc(CCNC(=O)c2sc3ncccc3c2-n2c(C)ccc2C)cc1	none (no result: L3MBTL1 inh)
CCCCN(CC)Cc1ccc(CNC(=S)Nc2c(C)cc(C)cc2C)o1	G9a inh-1 inconclusive (no result: L3MBTL1 inh)
COc1cc(CNc2ccc(N3CCCC3)cc2)ccc1OCc1ccccc1	HP1b chromo inh inconclusive, BAZ2B block 13µM, G9a inh-1 inconclusive, JMJD2A Tudor inh 35µM, L3MBTL1 inh inconclusive | G9a inh-2 2.5
COc1cccc(CNC(=O)c2cc(C)nc3c2c(C)nn3-c2ccc(C)cc2)c1	none (no result: L3MBTL1 inh)
Cc1ccc(NC(=O)CNc2ccc(OC(C)C)cc2)cc1	BAZ2B block 50µM, G9a inh-1 0.79µM, JMJD2A Tudor inh inconclusive (no result: L3MBTL1 inh) | G9a inh-2 7.9
Cc1sc2ncn(CC(=O)N(C)c3cccc(C(F)(F)F)c3)c(=O)c2c1S(=O)(=O)N1CCN(c2ncccn2)CC1	none (no result: L3MBTL1 inh)
CN(C)c1ccc(NC(=O)CCCc2ccccc2)cc1	HP1b chromo inh inconclusive, BAZ2B block 45µM, G9a inh-1 1.3µM, JMJD2A Tudor inh inconclusive | G9a inh-2 2.5
CCN(CC)S(=O)(=O)c1ccc(C(=O)NCCSc2c[nH]c3ccccc23)cc1	G9a inh-1 inconclusive
CC(=O)NCc1ccc2[nH]c(C)cc2c1	G9a inh-1 inconclusive
CCOC(=O)N1CCc2c(sc(NCc3cccs3)c2C(=O)Nc2ccc(OC)cc2OC)C1	BAZ2B block inconclusive, G9a inh-1 2.8µM, JMJD2A Tudor inh 3.2µM (no result: L3MBTL1 inh) | G9a inh-2 3.6
CCOC(=O)CSc1nnc(CNC(=O)c2cccs2)n1Cc1ccccc1	G9a inh-1 inconclusive
O=C1C(Cl)=C(Nc2ccccc2)C(=O)c2ccccc21	BAZ2B block inconclusive, G9a inh-1 inconclusive
CCN(CC)C(=O)Cn1c(=O)n(-c2ccc(OC)cc2OC)c(=O)c2c(C)c(C(=O)N(CC)CC)sc21	none (no result: L3MBTL1 inh)
Cc1ccc(CNc2ccc(N3CCOCC3)cc2)s1	HP1b chromo inh inconclusive, BAZ2B block 45µM, G9a inh-1 inconclusive, JMJD2A Tudor inh 50µM (no result: L3MBTL1 inh) | G9a inh-2 10
Cc1cc(C)cc(N2C(=O)CC(Sc3ncn[nH]3)C2=O)c1 (stereo not drawn)	HP1b chromo inh inconclusive, JMJD2A Tudor inh inconclusive (no result: G9a inh-1) | JMJD2E confirm 6.3µM | FDH inh 0.28µM
CCn1cc(C(=O)NCCCN(C)c2ccccc2)c(=O)c2cc(S(=O)(=O)N(C)C)ccc21	BAZ2B block inconclusive, G9a inh-1 inconclusive, JMJD2A Tudor inh inconclusive
COCc1cc(CN2CCCC2)c(O)c2ncccc12	BAZ2B block 3.2µM, G9a inh-1 inconclusive, JMJD2A Tudor inh 8.9µM, L3MBTL1 inh 10µM | JMJD2E confirm 7.9µM | FDH inh inactive
COc1ccccc1/C=C(/C#N)C(=O)O	none
CCOC(=O)N1CCc2c(sc(NCc3cccs3)c2C(=O)Nc2cc(OC)ccc2OC)C1	HP1b chromo inh inconclusive, G9a inh-1 1.6µM, JMJD2A Tudor inh 3.2µM (no result: L3MBTL1 inh) | G9a inh-2 1.1
CN(C)CCCN(C(=O)c1ccc(S(=O)(=O)N2CCc3ccccc3C2)cc1)c1nc2c(F)cccc2s1	none (no result: L3MBTL1 inh)

Source: PubChem (National Center for Advancing Translational Sciences (NCATS))
